The record followed here is PubChem BioAssay AID1259399 (Fisher Drug Discovery Resource Center, 2018).

Screen size: about 160,000 compounds; about 240 (0.15%) were called active. The full list was thinned out, with actives kept by preference. Unmarked numbers belong to inactive results. Cut-off read from the data, not from the text of the source: active = inhibition above about 40%; inactive = the rest.

In the experiment the target is Cyclic GMP-AMP synthase (Mus musculus) (UniProt Q8C6L5). Kind of experiment: cyclic GMP-AMP synthase inhibitors, mouse, primary biochemical chemiluminescence (AID 1259399).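 Note: 0% = negative control wells and 100% = reference inhibitor with no enzyme activity.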 Particulars: recombinant cGAS, Kinase-Glo ATP depletion luminescence; at 12.5 µM; active compounds read high. (In general: Kinase-Glo reads ATP consumption through a luciferase reaction.)
Sequence of Cyclic GMP-AMP synthase (Mus musculus) (Q8C6L5 whole entry, looked up): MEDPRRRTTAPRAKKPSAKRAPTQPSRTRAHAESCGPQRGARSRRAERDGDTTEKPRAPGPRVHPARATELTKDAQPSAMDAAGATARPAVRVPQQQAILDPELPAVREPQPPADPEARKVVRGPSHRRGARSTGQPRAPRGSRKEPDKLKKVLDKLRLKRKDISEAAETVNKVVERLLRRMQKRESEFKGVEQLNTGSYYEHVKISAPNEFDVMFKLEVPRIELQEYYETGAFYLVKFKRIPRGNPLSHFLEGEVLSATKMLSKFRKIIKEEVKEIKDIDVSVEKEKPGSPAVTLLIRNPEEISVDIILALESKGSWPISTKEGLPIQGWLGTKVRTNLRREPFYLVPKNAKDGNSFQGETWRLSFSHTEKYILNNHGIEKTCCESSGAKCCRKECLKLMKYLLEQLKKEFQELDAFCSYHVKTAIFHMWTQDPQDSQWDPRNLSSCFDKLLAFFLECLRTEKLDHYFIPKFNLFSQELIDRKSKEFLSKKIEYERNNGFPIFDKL
One may read the inhibition as the relative decrease from the control value, in per cent. Regarding `Cc1ccc(C)c(N2CCN(C(=O)c3cccc(F)c3)C(C)C2=O)c1` (stereo not given), the inhibition is -1.42%.

Turning to `CC[N+](C)(CC)CCC[n+]1c(-c2ccccc2)c2cc(N)ccc2c2ccc(N)cc21`, the inhibition is 78.9% (active). Under `Cc1cc(C)n(-c2ccc(N3CCN(S(=O)(=O)c4ccc(C)c(C)c4)CC3)nn2)n1` stands -8.08%; under `CC(=O)Nc1ccc(Nc2cc(N3CCCCC3)c3nonc3c2[N+](=O)[O-])cc1`, -7.72%. As for `O=C(N1CCC(n2cnc3ccccc32)CC1)C1(c2ccccc2)CC1`, the inhibition is -5.7%. As for `O=C(Nc1ccc(-c2ccccc2)cc1)N[C@@H](Cc1ccccc1)C(=O)N1CCC(C(=O)N2CCOCC2)CC1`, the figure is 1.19%. Take `CCc1ccc(NC(=O)CSc2nccn3nc(-c4ccc(C)cc4)cc23)cc1`: the inhibition is -6.93%. As for `O=C(c1ccccc1)N1CCN2C[C@@H](c3ccccc3)[C@H](CO)[C@H]2C1`, the inhibition is -4.18%.

`CCN1CCN(C(=O)c2ccc(CSc3nnc(-c4cccs4)n3CC)cc2)CC1`: the inhibition is -5.22%.

On to `COc1cccc(CNC(=O)Cn2c3ccc(F)cc3c3ncn(Cc4ccccc4)c(=O)c32)c1`, for which the inhibition was -6.62%. For the compound `COc1ccc(C=C2SC(=S)NC2=O)cc1OC`, the inhibition is 28%.

With `CCOCCCn1c(SCc2cc(F)ccc2C)nc2cc(S(=O)(=O)N3CCCC(C)C3)ccc21` (stereo not given), the inhibition is -6.92%.

On to `Cc1cnc(C(=O)N2CC(c3ccncc3)C2)cn1`, for which the inhibition was -13.8%. Under `CC(O)CNC(c1nc(-c2ccc(Br)cc2)no1)C(C)C` (stereo not given) stands -3.51%.

In the case of `Cc1nc2n(n1)C(=O)C(C(c1cccs1)N1CCN(CCO)CC1)S2` (stereo not given), the inhibition is -7.74%. Under `CCc1nc2c(OCCOc3ccccc3)cccn2c1N(C)C(=O)c1ccccc1F` stands -3.16%; under `CCc1nc2c(OCC(N)=O)cccn2c1N(C)C(=O)c1ccc(OC)cc1`, -2.96%.

On to `COCc1nnc2sc(Cc3ccc4c(c3)CCCC4)nn12`, for which the inhibition is 79.1% (active).

On to `CC(C)(C)n1nc2c(c1NC(=O)c1ccc3c(c1)OCO3)CSC2`, for which the inhibition is -7.2%. As for `CCOc1ccccc1NC(=O)CC(=O)N1[C@H](C)CCC[C@@H]1C`, the figure is -17.8%; as for `CCOc1ccc(S(=O)(=O)Nc2ccc3oc(-c4ccccc4)cc3c2)cc1`, -4.93%.

As for `C=CCn1c(SCC(=O)c2cc(C)n(CCOC)c2C)nc2scc(-c3ccccc3)c2c1=O`, the inhibition is 1.74%. Turning to `C=CCN(C(=O)CCl)c1nc(-c2ccc(Cl)c(Cl)c2)cs1`, the inhibition was 72.2% (active).

As for `C[N+](C)(CCCCCC[N+](C)(C)CCCN1C(=O)c2cccc3cccc(c23)C1=O)CCCN1C(=O)c2cccc3cccc(c23)C1=O`, the inhibition was 75.6% (active). `CCCS(=O)(=O)N1CCCC(C(=O)NC(C)CC)C1` (stereo not given): the inhibition was -2.19%. As for `CCOC(=O)c1cc(-c2ccc(N3CCN(C(=O)COCc4ccccc4)CC3)cc2)n(-c2ccccc2Cl)n1`, the figure is -7.07%; as for `CCCS(=O)(=O)N1CCN(c2ccc(C)nn2)CC1`, -8.23%. For `O=C(NC1CCN(c2ccccc2C(=O)NCc2ccc3c(c2)OCO3)CC1)c1ccccc1Cl`, the inhibition was -4.1%. As for `Cc1ccc(OC2(C(=O)N(C)Cc3cc(C4CC4)n[nH]3)CCNCC2)cc1`, the figure is -3.33%; as for `O=C(Cn1nnc(-c2ccccc2)n1)Nc1c(F)cccc1F`, 4.62%; as for `Cc1ccccc1Cc1nc2c(c(=O)[nH]1)CN(C(=O)Cc1ccc(F)cc1)CC2`, -2.79%. Under `N#Cc1ccc(-c2ccccc2)nc1SC(C(=O)O)c1ccccc1` (stereo not given) stands -4.77%. As for `CCc1nc2ccc(C(=O)N(C)Cc3ccccc3)cn2c1N(C)C(=O)c1cccc(OC)c1`, the figure is -0.76%. With `N#CC1C(=N)Oc2c(c(=O)oc3ccccc23)C12C(=O)Nc1ccc(Br)cc12` (stereo not given), the inhibition was -4.42%. As to `Cc1cc2c(o1)CC(C)(C)CC2NS(=O)(=O)CCc1ccccc1` (stereo not given), the inhibition is -12.8%. Under `COc1ncccc1-c1cc2c(cn1)nc(NCc1cccc(C)c1)n2C` stands -6.3%; under `Cc1csc2nc(CSc3ncn[nH]3)cc(=O)n12`, -4.64%; under `CCOC(=O)c1c(NC(=O)c2cccc3c2-c2ccccc2C3=O)c(-c2ccc(OC)c(OC)c2)cn1Cc1ccccc1`, -5.46%. In the case of `Cc1nc(C2(NCc3csc(-c4ccoc4)n3)CCCC2)no1`, the inhibition was -13.3%.

On to `O=C(c1ccccc1Br)N1CCc2nc(-c3ccccc3)nc(N3CCCCC3)c2C1`, for which the inhibition was -6.08%.
